# Compounds without any hit were thinned out: in the full panel of roughly 79,000, 15% have a hit. A number with no mark means an inactive call. Activity calls are given as the source filed them. Rule as the data show it: active = growth inhibition above about 70%; inactive = the rest.
# Key:
# [1] = NCI Yeast Anticancer Drug Screen. Data for the rad52 strain (AID 147);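 also: 0% = growth of vehicle-treated control cultures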; conditions: S. cerevisiae rad52 mutant growth inhibition, active compounds read high
# In short: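 Compounds are applied to a genetically defined yeast strain lacking normal DNA damage repair, and inhibition of growth is expressed relative to cultures given vehicle only.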
# [2] = NCI Yeast Anticancer Drug Screen. Data for the wt1 strain (AID 149);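 also: 0% = growth of vehicle-treated wt1 cultures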; conditions: S. cerevisiae wt1 strain (SPY 50644) growth inhibition, active compounds read high
# In short: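 Vehicle-normalised growth inhibition; strain wt1; compound exposure.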
# [3] = NCI Yeast Anticancer Drug Screen. Data for the rad50EPP+ strain (AID 151);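 also: 0% = growth of vehicle-treated control cultures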; conditions: S. cerevisiae rad50 mutant strain, active compounds read high
# In short: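 Compounds were applied to the rad50EPP+ yeast strain, which bears a defined DNA repair alteration, and growth inhibition was determined relative to vehicle-treated cultures.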
# [4] = NCI Yeast Anticancer Drug Screen. Data for the rad50 strain (AID 155);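 also: 0% = growth of vehicle-only cultures of the same strain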; conditions: S. cerevisiae rad50 strain growth inhibition, active compounds read high
# In short: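 A DNA repair-deficient yeast mutant serves as the test organism; compound-induced growth inhibition is calculated against vehicle-treated cells.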
# [5] = NCI Yeast Anticancer Drug Screen. Data for the mec2-1 strain (AID 157); conditions: S. cerevisiae mec2-1 strain, active compounds read high
# In short: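 Strain: mec2-1 (DNA repair/cell cycle alteration). Compound exposure, then growth measured; inhibition expressed relative to vehicle.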
# [6] = NCI Yeast Anticancer Drug Screen. Data for the rad14 strain (AID 159);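 also: 0% = growth of vehicle-treated control cultures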; conditions: S. cerevisiae rad14 strain growth inhibition, active compounds read high
# In short: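 Vehicle-treated cultures served as the baseline for growth inhibition of a DNA repair-mutant yeast strain exposed to each compound.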
# [7] = NCI Yeast Anticancer Drug Screen. Data for the sgs1 mgt1 strain (AID 161);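 also: 0% = growth of cultures given vehicle only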; conditions: S. cerevisiae sgs1 mgt1 strain, active compounds read high
# In short: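 Genetically altered yeast, compound exposure, growth inhibition relative to vehicle.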
# [8] = NCI Yeast Anticancer Drug Screen. Data for the CLN2oe strain (AID 163);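 also: 0% = growth of vehicle-only control cultures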; conditions: S. cerevisiae CLN2oe strain, active compounds read high
# In short: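 Growth of a genetically modified yeast strain is measured after compound exposure and compared with cultures given vehicle alone.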
# [9] = NCI Yeast Anticancer Drug Screen. Data for the cln2 rad14 strain (AID 165);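 also: 0% = growth equal to vehicle treated cultures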; conditions: S. cerevisiae cln2 rad14 strain, active compounds read high
# In short: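 Compounds are applied to the cln2 rad14 yeast strain, and growth is then compared with that of vehicle-treated cultures to give inhibition.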
# [10] = NCI Yeast Anticancer Drug Screen. Data for the bub3 strain (AID 167); conditions: S. cerevisiae bub3 mutant strain, active compounds read high
# In short: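 Inhibition values come from growth of compound-treated mutant yeast normalised to vehicle-treated controls.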
# [11] = NCI Yeast Anticancer Drug Screen. Data for the wt2 strain (AID 169);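 also: 0% = growth of vehicle-treated yeast cultures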; conditions: S. cerevisiae wt2 strain growth inhibition, active compounds read high
# In short: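 This strain belongs to a panel of yeast strains with defined genetic alterations in DNA damage repair or cell cycle control. Compounds are applied, and growth inhibition is measured against vehicle-treated cultures.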
# [12] = NCI Yeast Anticancer Drug Screen. Data for the mlh1 strain (AID 171);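 also: 0% = growth of vehicle-treated control cultures of the same strain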; conditions: S. cerevisiae mlh1 strain growth inhibition, active compounds read high
# In short: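 Growth of the mutant yeast strain after compound exposure, expressed as inhibition relative to vehicle-only controls.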
# [13] = NCI Yeast Anticancer Drug Screen. Data for the sgs1 strain (AID 173);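 also: 0% = growth of vehicle-only control cultures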; conditions: S. cerevisiae sgs1 mutant, active compounds read high
# In short: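 Growth of a yeast strain bearing a defined genetic alteration is measured after compound treatment. Inhibition is expressed relative to vehicle-only controls.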
# [14] = NCI Yeast Anticancer Drug Screen. Data for the mlh1 rad18 strain (AID 175); conditions: S. cerevisiae mlh1 rad18 strain growth inhibition, active compounds read high
# In short: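 Read-out is yeast growth inhibition, calculated against vehicle-only controls. The compound was applied to a strain engineered with DNA damage repair alterations.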
# [15] = NCI Yeast Anticancer Drug Screen. Data for the rad18 strain (AID 177); conditions: S. cerevisiae rad18 mutant growth inhibition, active compounds read high
# In short: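 Growth of the mutant yeast strain after compound exposure, normalised to vehicle-only cultures.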
# [16] = at 5.0 µM (retest, dose inferred, filed as 0.5)
# [17] = at 50.0 µM (retest, dose inferred, filed as 5.0)
compound,measurement,setting,value
CO[C@H](/C(C)=C/C=C/C(C)=C/c1coc(C)n1)[C@H](C)[C@H]1C[C@@H](O)[C@@]2(C)O[C@H]2/C=C/[C@@H](C)[C@@H]2C[C@@H](CC(=O)O2)C[C@H]2O[C@@H]2C(=O)O1,growth inhibition,[1]; at 1.2 µM,6%
same,growth inhibition,[1]; at 3.7 µM,-2%
same,growth inhibition,[1]; at 11.0 µM,14%
same,growth inhibition,[1]; at 33.0 µM,17%
same,growth inhibition,[1]; at 100.0 µM,93% (active)
same,growth inhibition,[2]; at 1.2 µM,7%
same,growth inhibition,[2]; at 3.7 µM,-2%
same,growth inhibition,[2]; at 11.0 µM,2%
same,growth inhibition,[2]; at 33.0 µM,15%
same,growth inhibition,[2]; at 100.0 µM,93% (active)
same,growth inhibition,[3]; at 1.2 µM,-17%
same,growth inhibition,[3]; at 3.7 µM,-9%
same,growth inhibition,[3]; at 11.0 µM,-21%
same,growth inhibition,[3]; at 33.0 µM,-8%
same,growth inhibition,[3]; at 100.0 µM,-23%
same,growth inhibition,[4]; at 1.2 µM,-6%
same,growth inhibition,[4]; at 3.7 µM,-15%
same,growth inhibition,[4]; [16],-9%
same,growth inhibition,[4]; at 11.0 µM,-26%
same,growth inhibition,[4]; at 33.0 µM,4%
same,growth inhibition,[4]; [17],89% (active)
same,growth inhibition,[4]; at 50.0 µM,39.1%
same,growth inhibition,[4]; at 100.0 µM,93% (active)
same,growth inhibition,[5]; at 1.2 µM,-9%
same,growth inhibition,[5]; at 3.7 µM,-5%
same,growth inhibition,[5]; [16],-9%
same,growth inhibition,[5]; at 11.0 µM,-16%
same,growth inhibition,[5]; at 33.0 µM,16%
same,growth inhibition,[5]; [17],93% (active)
same,growth inhibition,[5]; at 50.0 µM,49.2%
same,growth inhibition,[5]; at 100.0 µM,93% (active)
same,growth inhibition,[6]; at 1.2 µM,-28%
same,growth inhibition,[6]; at 3.7 µM,-17%
same,growth inhibition,[6]; at 11.0 µM,-8%
same,growth inhibition,[6]; at 33.0 µM,-8%
same,growth inhibition,[6]; at 100.0 µM,91% (active)
same,growth inhibition,[7]; [16],15%
same,growth inhibition,[7]; [17],91% (active)
same,growth inhibition,[7]; at 50.0 µM,20.6%
same,growth inhibition,[8]; at 1.2 µM,-24%
same,growth inhibition,[8]; at 3.7 µM,-17%
same,growth inhibition,[8]; at 11.0 µM,-13%
same,growth inhibition,[8]; at 33.0 µM,1%
same,growth inhibition,[8]; at 100.0 µM,88% (active)
same,growth inhibition,[9]; [16],8%
same,growth inhibition,[9]; [17],54%
same,growth inhibition,[9]; at 50.0 µM,19.4%
same,growth inhibition,[10]; at 1.2 µM,-19%
same,growth inhibition,[10]; at 3.7 µM,-10%
same,growth inhibition,[10]; [16],37%
same,growth inhibition,[10]; at 11.0 µM,9%
same,growth inhibition,[10]; at 33.0 µM,89% (active)
same,growth inhibition,[10]; [17],95% (active)
same,growth inhibition,[10]; at 50.0 µM,83.3% (active)
same,growth inhibition,[10]; at 100.0 µM,96% (active)
same,growth inhibition,[11]; at 1.2 µM,-12%
same,growth inhibition,[11]; at 3.7 µM,-4%
same,growth inhibition,[11]; at 11.0 µM,-6%
same,growth inhibition,[11]; at 33.0 µM,81% (active)
same,growth inhibition,[11]; at 100.0 µM,92% (active)
same,growth inhibition,[12]; at 1.2 µM,10%
same,growth inhibition,[12]; at 3.7 µM,7%
same,growth inhibition,[12]; at 11.0 µM,11%
same,growth inhibition,[12]; at 33.0 µM,44%
same,growth inhibition,[12]; at 100.0 µM,94% (active)
same,growth inhibition,[13]; at 1.2 µM,1%
same,growth inhibition,[13]; at 3.7 µM,2%
same,growth inhibition,[13]; at 11.0 µM,-6%
same,growth inhibition,[13]; at 33.0 µM,8%
same,growth inhibition,[13]; at 100.0 µM,91% (active)
same,growth inhibition,[14]; [16],-9%
same,growth inhibition,[14]; [17],89% (active)
same,growth inhibition,[14]; at 50.0 µM,33.4%
same,growth inhibition,[15]; at 1.2 µM,0%
same,growth inhibition,[15]; at 3.7 µM,-12%
same,growth inhibition,[15]; at 11.0 µM,-14%
same,growth inhibition,[15]; at 33.0 µM,6%
same,growth inhibition,[15]; at 100.0 µM,92% (active)
CNC(=O)OCC1C2=C(C(=O)C(C)=C(N)C2=O)N2CC3C(N3C)C12OC (stereo unspecified),growth inhibition,[1]; at 1.2 µM,8%
same,growth inhibition,[1]; at 3.7 µM,50%
same,growth inhibition,[1]; at 11.0 µM,52%
same,growth inhibition,[1]; at 33.0 µM,49%
same,growth inhibition,[1]; at 100.0 µM,72% (active)
same,growth inhibition,[2]; at 1.2 µM,-2%
same,growth inhibition,[2]; at 3.7 µM,4%
same,growth inhibition,[2]; at 11.0 µM,4%
same,growth inhibition,[2]; at 33.0 µM,2%
same,growth inhibition,[2]; at 100.0 µM,17%
same,growth inhibition,[3]; at 1.2 µM,0%
same,growth inhibition,[3]; at 3.7 µM,10%
same,growth inhibition,[3]; at 11.0 µM,22%
same,growth inhibition,[3]; at 33.0 µM,30%
same,growth inhibition,[3]; at 100.0 µM,41%
same,growth inhibition,[4]; at 1.2 µM,-12%
same,growth inhibition,[4]; at 3.7 µM,6%
same,growth inhibition,[4]; [16],37%
same,growth inhibition,[4]; at 11.0 µM,15%
same,growth inhibition,[4]; at 33.0 µM,22%
same,growth inhibition,[4]; [17],63%
same,growth inhibition,[4]; at 50.0 µM,51.6%
same,growth inhibition,[4]; at 100.0 µM,52%
same,growth inhibition,[5]; at 1.2 µM,-14%
same,growth inhibition,[5]; at 3.7 µM,2%
same,growth inhibition,[5]; [16],20%
same,growth inhibition,[5]; at 11.0 µM,-1%
same,growth inhibition,[5]; at 33.0 µM,16%
same,growth inhibition,[5]; [17],61%
same,growth inhibition,[5]; at 50.0 µM,55%
same,growth inhibition,[5]; at 100.0 µM,49%
same,growth inhibition,[6]; at 1.2 µM,-18%
same,growth inhibition,[6]; at 3.7 µM,-9%
same,growth inhibition,[6]; at 11.0 µM,0%
same,growth inhibition,[6]; at 33.0 µM,14%
same,growth inhibition,[6]; at 100.0 µM,46%
same,growth inhibition,[7]; [16],30%
same,growth inhibition,[7]; [17],64%
same,growth inhibition,[7]; at 50.0 µM,42.1%
same,growth inhibition,[8]; at 1.2 µM,20%
same,growth inhibition,[8]; at 3.7 µM,22%
same,growth inhibition,[8]; at 11.0 µM,17%
same,growth inhibition,[8]; at 33.0 µM,35%
same,growth inhibition,[8]; at 100.0 µM,37%
same,growth inhibition,[9]; [16],10%
same,growth inhibition,[9]; [17],44%
same,growth inhibition,[9]; at 50.0 µM,43.1%
same,growth inhibition,[10]; at 1.2 µM,1%
same,growth inhibition,[10]; at 3.7 µM,-4%
same,growth inhibition,[10]; [16],20%
same,growth inhibition,[10]; at 11.0 µM,-5%
same,growth inhibition,[10]; at 33.0 µM,9%
same,growth inhibition,[10]; [17],43%
same,growth inhibition,[10]; at 50.0 µM,29.4%
same,growth inhibition,[10]; at 100.0 µM,23%
same,growth inhibition,[11]; at 1.2 µM,-33%
same,growth inhibition,[11]; at 3.7 µM,-40%
same,growth inhibition,[11]; at 11.0 µM,-39%
same,growth inhibition,[11]; at 33.0 µM,-5%
same,growth inhibition,[11]; at 100.0 µM,21%
same,growth inhibition,[12]; at 1.2 µM,-17%
same,growth inhibition,[12]; at 3.7 µM,-4%
same,growth inhibition,[12]; at 11.0 µM,-6%
same,growth inhibition,[12]; at 33.0 µM,14%
same,growth inhibition,[12]; at 100.0 µM,39%
same,growth inhibition,[13]; at 1.2 µM,4%
same,growth inhibition,[13]; at 3.7 µM,8%
same,growth inhibition,[13]; at 11.0 µM,18%
same,growth inhibition,[13]; at 33.0 µM,29%
same,growth inhibition,[13]; at 100.0 µM,54%
same,growth inhibition,[14]; [16],63%
same,growth inhibition,[14]; [17],92% (active)
same,growth inhibition,[14]; at 50.0 µM,67.4%
same,growth inhibition,[15]; at 1.2 µM,12%
same,growth inhibition,[15]; at 3.7 µM,13%
same,growth inhibition,[15]; at 11.0 µM,39%
same,growth inhibition,[15]; at 33.0 µM,73% (active)
same,growth inhibition,[15]; at 100.0 µM,86% (active)
